Most compounds without a hit are left out; they make up all but 8.7% or so of the library.
BAZ2B block = inhibitors of human BAZ2B bromodomain; AlphaScreen BAZ2B-H3K14Ac peptide displacement; Potency, µM (series often up to 114 µM), most hits filed as inhibitors; 4.4% of 360,000 active; further: nearly all actives have a fitted effect of over 60% in size
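In this displacement format the biotinylated H3(5-23) peptide acetylated at Lys14 serves as ligand at 50 nM, with BAZ2B at 50 nM in PBS pH 7.4 containing 0.01% Tween-20. Donor and acceptor beads are 10 ug/mL final.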
JMJD2A Tudor = inhibitors of human JMJD2A Tudor domain; AlphaScreen JMJD2A-Tudor / H3K4me3 peptide binding; Potency, µM (series often up to 114 µM), actives largely listed as inhibitors; 4.4% of 390,000 active; further: nearly all actives have a fitted effect of over 50% in size
ALOX12 inh = blocks human arachidonate 12S-lipoxygenase | purified 12hLO, xylenol orange hydroperoxide absorbance | Potency, µM (highest dose often 108 µM), hits mostly inhibitors | 1.1% of 580,000 active | AID 1671190
Target sequence (P18054 whole entry, looked up): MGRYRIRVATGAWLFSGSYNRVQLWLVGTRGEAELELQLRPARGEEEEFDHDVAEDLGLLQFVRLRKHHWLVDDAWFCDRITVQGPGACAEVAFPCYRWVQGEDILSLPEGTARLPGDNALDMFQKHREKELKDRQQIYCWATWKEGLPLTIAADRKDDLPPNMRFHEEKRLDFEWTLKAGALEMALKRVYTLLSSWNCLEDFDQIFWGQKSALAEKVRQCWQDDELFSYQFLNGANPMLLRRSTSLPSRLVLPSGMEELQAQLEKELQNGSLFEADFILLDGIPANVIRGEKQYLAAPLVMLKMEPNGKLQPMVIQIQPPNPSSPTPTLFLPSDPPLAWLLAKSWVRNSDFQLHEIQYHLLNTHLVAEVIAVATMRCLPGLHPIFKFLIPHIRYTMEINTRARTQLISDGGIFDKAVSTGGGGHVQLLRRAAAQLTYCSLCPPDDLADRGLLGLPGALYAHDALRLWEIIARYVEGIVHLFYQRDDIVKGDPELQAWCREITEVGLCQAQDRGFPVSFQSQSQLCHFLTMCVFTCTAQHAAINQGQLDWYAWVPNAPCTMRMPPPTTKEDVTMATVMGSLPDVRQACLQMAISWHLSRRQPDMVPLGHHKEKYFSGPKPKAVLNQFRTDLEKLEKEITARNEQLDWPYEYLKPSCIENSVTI
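Purified human 12hLO (150 nM final) in 25 mM Hepes, 0.01% Triton X-100, pH 7.0 was preincubated 15 min at room temperature with compound. Then 40 uM arachidonic acid was added, 30 min. Hydroperoxide was read by Fe-XO absorbance ratio 573/405 nm.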
HP1b chromo inh = inhibitors of HP1-beta chromodomain binding to methylated histone tails; P83916; AlphaScreen HP1-beta / biotin-H3K9me3 peptide binding; Potency, µM (highest dose often 114 µM), actives largely listed as inhibitors; 0.56% of 390,000 active; further: nearly all actives have a fitted effect of over 70% in size
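Compound inhibition of the preformed complex between 50 nM HP1-beta and 50 nM biotinylated H3K9me3 peptide was read by AlphaScreen. Buffer was PBS pH 7.4 with 0.01% Tween-20. Incubations ran 30 min at room temperature, with 10 ug/mL donor/acceptor beads.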
G9a block = inhibitors of human histone lysine methyltransferase G9a; G9a H3K9 monomethylation, AlphaScreen, 2 h; Potency, µM (highest dose often 102 µM), usual class: inhibitors; 8.8% of 350,000 active; AID 504332; further: nearly all actives have a fitted effect of over 75% in size
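Methyltransferase reactions run at room temperature for 2 h (20 nM enzyme, 500 nM biotin-H3K9 peptide, 20 uM SAM) after a 15 min compound preincubation; product detected by AlphaScreen beads and anti-H3K9me1 antibody.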
Sfp PPTase inh = inhibitors of Bacillus subtilis Sfp phosphopantetheinyl transferase | AID 1490 | Potency, µM, most hits filed as inhibitors | 3.5% of 310,000 active | Q9F4F7 | Biochemical Sfp PPTase activity, qHTS;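 further: the enzyme is Sfp with the accession as filed and its product quenches rhodamine fluorescence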
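Fluorescence-quenching assay with 15 nM Sfp, 5 uM rhodamine-CoA and 12.5 uM BHQ-2-labelled ybbR peptide in pH 7.6 Hepes/MgCl2 buffer. Enzyme was pre-incubated with compound for 15 min at room temperature. Rate was taken from the 30-min fluorescence change (525/598 nm).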
Numbers stand for hits; 0 = inactive; ? = inconclusive; - = no result given; [ ] = another dose, or the depositor's remark. The call rests on the fitted dose curve; in most records, active means well fitted curve in the direction sought with a large enough effect; inconclusive means small, poorly fitted or top-dose-only effect, or another doubt; inactive means no such curve, though single readings can be large; an effect the other way counts as inactive or inconclusive.

SMILES	BAZ2B block	JMJD2A Tudor	ALOX12 inh	HP1b chromo inh	G9a block	Sfp PPTase inh
CCC(CO)Nc1nc2c(c(=O)n(C)c(=O)n2C)n1Cc1c(F)cccc1Cl (stereo unspecified)	-	-	0	-	-	-
Cn1ncc2c(=S)nc(Cl)[nH]c21	-	22.4µM	7.08µM	0	-	-
COCCCN1CN(S(=O)(=O)c2ccc(Cl)cc2)c2nc3ccccc3nc21	0	0	?	0	28µM	0
CCOc1ccc(NC(=O)c2c(NC(=O)CN3CCCC(C)C3)sc3c2CCC3)cc1 (stereo unspecified)	-	-	0	-	-	-
Cc1ccc(NC(=O)c2ccc(=O)n(CCOc3ccccc3)n2)c(Br)c1	-	-	0	-	-	-
CC(C)Oc1ccc(C(=O)Nc2nnc3n2CCS3)cc1	0	0	0	0	0	-
O=C(CCN1CCN(C(c2ccccc2)c2ccccc2)CC1)N/N=C/c1ccc(O)cc1O	?	63µM	?	0	?	0
CN(C)c1ccc(CN(CC2CCCO2)C(=O)c2cc3ccccc3o2)cc1 (stereo unspecified)	10µM	44.7µM	0	?	6.31µM	-
CCOC(=O)COn1c(=O)c(=O)n(O)c2ccccc21	0	50.1µM	?	0	44.7µM	0
N#Cc1ccc(CN2CCc3cc(S(=O)(=O)N4CCCCC4)ccc32)c(F)c1	-	-	0	-	-	-
CN(C)c1nc2c(c(=O)[nH]1)CCN(Cc1cccnc1)CC2	-	-	0	-	-	-
Fc1cccc(NC(=S)N2CCn3cccc3C2c2cccnc2)c1 (stereo unspecified)	?	0	0	0	50.1µM	0
CCc1ccc(CNC(=O)C2CCN(c3cc(C(F)(F)F)nc(C)n3)CC2)cc1	-	-	0	-	-	-
Cc1ccc(CO/N=C\Cc2snc(Sc3ncc(C(F)(F)F)cc3Cl)c2C#N)cc1	35.5µM	?	?	?	11.2µM	0
CC(C)(C)c1ccc(C(=O)NCCc2csc(-c3ccc(Cl)cc3)n2)cc1	0	0	0	0	0	-
Cc1nc2ccccc2c(C)c1CC(=O)NCCCc1[nH]nc(N)c1C#N	-	-	0	-	-	-
COc1ccc(-c2cn(C)c(=O)n3cc(COc4ccccc4)nc23)c(C(F)(F)F)c1	-	-	0	-	-	-
COC(=O)c1ccc(NC(=O)c2c(NCc3cccc(F)c3)sc3c2CCCC3)cc1	0	?	?	0	?	-
CCCC(C)C(=O)Nc1ccc(S(=O)(=O)Nc2nccs2)cc1 (stereo unspecified)	50µM	0	0	0	-	0
CCOc1ccc(-c2noc(-c3nnn(-c4ccccc4OCC)c3N)n2)cc1	-	-	0	-	-	-
COc1ccc(-c2n[nH]c(=S)n2-c2ccc3c(c2)OCCO3)cc1	0	3.2µM	?	?	1.8µM	?
O=C1/C(=C\c2ccccn2)SC(=S)N1Nc1ncc(C(F)(F)F)cc1Cl	79µM	56µM	-	0	10µM	50µM
Oc1c(C(Nc2ccccn2)c2ccccn2)ccc2cccnc12 (stereo unspecified)	0	0[11.4 µM]	?	0	32µM	0
O=[S+]1([O-])NCC2(CCN(CC3CCCCC3)C2)Nc2ccccc21 (stereo unspecified)	-	-	0	-	-	-
Cc1ccsc1/C=N/N1CCN(Cc2ccccc2)CC1	?	56µM	?	?	32µM	0
SMILES	BAZ2B block	JMJD2A Tudor	ALOX12 inh	HP1b chromo inh	G9a block	Sfp PPTase inh
Cc1ccc(Oc2ccccc2/C=C2\SC(=O)N(C)C2=O)cc1	0	0	0	0	0	0
COc1cc(C2CC(=O)Oc3c2c(=O)n(C)c2ccccc32)ccc1O (stereo unspecified)	0	0	0	0	0	0
O=C(NCC(c1ccccc1)c1ccccc1)c1cc2ccccc2[nH]1	-	-	0	-	-	-
CCCc1cc2c(O)ccc(O)c2c(=O)o1	-	-	35µM	-	-	-
O=C(NCCN1CCOCC1)c1c(OCC2CC2)cc(=O)n2c1CCOCC2	-	-	0	-	-	-
O=C(O)c1ccc2c(c1)oc1ccccc12	-	-	0	-	-	-
CC(C)(C)c1cccc(Oc2nn[nH]n2)c1	0	0	0	0	79µM	0
Cc1cccc(NC(=O)CN2CCSc3ccccc32)c1	?	0	0	0	45µM	0
Cc1sc(NC(=O)/C=C/c2ccco2)c(C(=O)O)c1C	?	0	0	0	45µM	0
